Screening results from PubChem.
This is a sample that favours compounds with a hit; in the whole collection about 13% have one here.
Lamin A splicing: qHTS Assay for Modulators of Lamin A Splicing; Potency, µM (top dose mostly 46.1 µM), hits mostly inhibitors; HeLa LMNA splicing GFP/RFP minigene ratio, 48 h; 200,000 tested, 0.01% active; active = well fitted inhibition curve with a large enough effect in the signal ratio, with a control signal flat, not every such curve was filed as active; inconclusive = small, poorly fitted or top-dose-only effect, or effect the other way, or a change in a side signal; the % refers to the signal ratio
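Read-out is the ratio of GFP to DsRed2 object intensity, acquired by 488 nm laser-scanning cytometry on HeLa lamin A-EGFP minigene reporter cells. Compound incubation 48 hrs at 37 °C in Opti-MEM with 2% FBS; DMSO 0.5% final.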
G9a inh: qHTS Assay for Inhibitors of Histone Lysine Methyltransferase G9a | Potency, µM (doses to about 102 µM), usual class: inhibitors | 350,000 tested, 8.8% active | G9a H3K9 monomethylation, AlphaScreen, 2 h | Histone-lysine N-methyltransferase EHMT2 (Homo sapiens), Q96KQ7 | AID 504332, 2011; note: nearly all actives have a fitted effect of over 75% in size
Target sequence (Q96KQ7 913-1193 limits assumed): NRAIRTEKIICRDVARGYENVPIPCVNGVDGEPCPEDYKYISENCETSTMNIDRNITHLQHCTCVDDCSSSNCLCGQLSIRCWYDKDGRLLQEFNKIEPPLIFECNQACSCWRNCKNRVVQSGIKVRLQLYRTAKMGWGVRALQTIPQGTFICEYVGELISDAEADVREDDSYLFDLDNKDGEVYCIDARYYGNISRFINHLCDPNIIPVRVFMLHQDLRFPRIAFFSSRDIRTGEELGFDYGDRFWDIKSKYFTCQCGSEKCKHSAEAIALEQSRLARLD
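Readings reflect AlphaScreen signal from monomethyl-H3K9 antibody detection. HMT at 20 nM; substrate b-H3K9 500 nM; cofactor SAM 20 uM; 2 h RT reaction; compounds tested as titrations in qHTS with 15 min preincubation.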
KDM4E inh: qHTS Assay for Inhibitors of Human Jumonji Domain Containing 2E (JMJD2E) | 230,000 tested, 1.6% active | Lysine-specific demethylase 4E (Homo sapiens), B2RXH2 | Potency, µM (doses to about 57.1 µM), most hits filed as inhibitors | JMJD2E catalytic domain, FDH-coupled NADH fluorescence (FDH is formaldehyde dehydrogenase); note: nearly all actives have a fitted effect of over 50% in size
Target sequence (B2RXH2 1-337 limits assumed): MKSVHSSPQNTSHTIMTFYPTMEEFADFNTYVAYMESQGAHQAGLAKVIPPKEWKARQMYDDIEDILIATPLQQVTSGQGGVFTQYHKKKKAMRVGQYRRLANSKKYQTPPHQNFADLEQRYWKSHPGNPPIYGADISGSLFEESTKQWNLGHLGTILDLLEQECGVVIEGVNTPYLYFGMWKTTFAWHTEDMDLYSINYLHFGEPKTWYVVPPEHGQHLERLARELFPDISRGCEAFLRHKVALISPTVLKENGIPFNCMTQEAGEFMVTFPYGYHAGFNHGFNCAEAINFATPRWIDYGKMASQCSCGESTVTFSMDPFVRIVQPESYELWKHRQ
ALDH1A1 inh: qHTS Assay for Inhibitors of Aldehyde Dehydrogenase 1 (ALDH1A1). Aldehyde dehydrogenase 1A1 (Homo sapiens), P00352. Purified ALDH1A1, NADH fluorescence, propionaldehyde substrate. Potency, µM (top dose mostly 75.3 µM), usual class: inhibitors. 220,000 tested, 7.3% active; active = well fitted inhibition curve with a large enough effect, not every such curve was filed as active; inconclusive = small, poorly fitted or top-dose-only effect, or another doubt; inactive = no such curve, though single readings can be large or run the other way
Sfp PPTase inh: qHTS Assay for Inhibitors of Bacillus subtilis Sfp phosphopantetheinyl transferase (PPTase). Biochemical Sfp PPTase activity, qHTS. 4'-phosphopantetheinyl transferase ffp (Bacillus subtilis), Q9F4F7. Potency, µM, usual class: inhibitors. 310,000 tested, 3.5% active;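 note: the enzyme is Sfp with the accession as filed and its product quenches rhodamine fluorescence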
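Fluorescence-quenching assay with 15 nM Sfp, 5 uM rhodamine-CoA and 12.5 uM BHQ-2-labelled ybbR peptide in pH 7.6 Hepes/MgCl2 buffer. Enzyme was pre-incubated with compound for 15 min at room temperature. Rate was taken from the 30-min fluorescence change (525/598 nm).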
miR-21 act: qHTS Assay for Modulators of miRNAs and/orActivators of miR-21 | HeLa miR-21 FLuc reporter, luciferase, 48 h | Potency, µM (titrated, usually from 38.3 µM), usual class: activators | 340,000 tested, under 10 active | AID 2288, 2010;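 note: miR-21 action dims this reporter so a rising signal means less miR-21 action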
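Using DMEM plus 10% FBS, HeLa miR-21-FLuc cells are incubated with test compounds (final up to about 40uM) for 48 hours; firefly luciferase signal is then imaged following reagent-mediated lysis.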
Of the large screens only hits and unclear results are named; the others gave an inactive call. Unless noted, calls come from the whole dose curve; as a rule, active = well fitted curve in the direction sought with a large enough effect; inconclusive = small, poorly fitted or top-dose-only effect, or another doubt; inactive = no such curve, though single readings can be large; an effect the other way counts as inactive or inconclusive.

COc1ccc(NC(=O)C/C(C)=N/NC(=O)C(=O)NC2CCCCC2)c(OC)c1	G9a inh 15.8µM, ALDH1A1 inh inconclusive (no result: Lamin A splicing)
O=C1C2C3C=CC(C3)C2C(=O)N1c1ccc2c(c1)OCO2 (stereo not drawn)	KDM4E inh inconclusive, ALDH1A1 inh inconclusive
CCN(CC)S(=O)(=O)c1ccc(NC(=S)NC(=O)C(C)C)cc1	ALDH1A1 inh 28.2µM
O=C(COC(=O)C1CCCCC1C(=O)N1CCc2ccccc21)NCc1ccco1 (stereo not drawn)	G9a inh 28.2µM
O=C(CCS(=O)(=O)c1ccc(F)cc1)Nc1nc(-c2ccncc2)cs1	G9a inh 7.94µM, Sfp PPTase inh 12.6µM (no result: Lamin A splicing, KDM4E inh, ALDH1A1 inh)
COc1cc2nc(C3CCC3)nc(N3CCN(c4ccccn4)CC3)c2cc1OC	Lamin A splicing inconclusive, G9a inh 50.1µM, KDM4E inh inconclusive, ALDH1A1 inh 8.91µM, Sfp PPTase inh 79.4µM
CNC(=S)Nc1ccc(OCc2ccccc2)cc1	ALDH1A1 inh 31.6µM
Cc1ccc(C(=O)C[n+]2cc(-c3ccc(C)cc3)n3c2CCCCC3)cc1	G9a inh inconclusive, miR-21 act inconclusive
Clc1ccc(OCc2cn3cccnc3n2)c2ncccc12	KDM4E inh inconclusive, ALDH1A1 inh inconclusive
c1ccc(-c2cn3nc4c(nc3n2)CCCC4)cc1	G9a inh 50.1µM, KDM4E inh 31.6µM, ALDH1A1 inh inconclusive, Sfp PPTase inh 79.4µM
Cc1ccccc1CNC(=O)CCCn1c(=O)c2cccn2c2ccccc21	Lamin A splicing inconclusive (no result: KDM4E inh, ALDH1A1 inh, Sfp PPTase inh)
CCOC(=O)c1sc(NC(=O)c2ccccc2)cc1C	KDM4E inh inconclusive, ALDH1A1 inh inconclusive
CC(=O)N(Cc1cccnc1)c1nc2c(C)cc(C)cc2s1	G9a inh inconclusive (no result: KDM4E inh, ALDH1A1 inh, Sfp PPTase inh)
Cc1cc(-c2ccc(N=Nc3c(S(=O)(=O)O)cc4cc(S(=O)(=O)O)cc(N)c4c3O)c(C)c2)ccc1N=Nc1c(S(=O)(=O)O)cc2cc(S(=O)(=O)O)cc(N)c2c1O	G9a inh inconclusive, Sfp PPTase inh 11µM (no result: Lamin A splicing, KDM4E inh, ALDH1A1 inh, miR-21 act)
O=C(CSc1ccc2nnc(-c3cccnc3)n2n1)N1CCOCC1	G9a inh inconclusive, KDM4E inh inconclusive, ALDH1A1 inh inconclusive
O=C(CS(=O)(=O)c1ccccc1)Nc1ccc(Cl)cn1	none (no result: Lamin A splicing, KDM4E inh, ALDH1A1 inh)
COc1cccc(C(c2sc3nc(-c4ccco4)nn3c2O)N2CCN(C)CC2)c1 (stereo not drawn)	none (no result: KDM4E inh, ALDH1A1 inh, Sfp PPTase inh)
COC(=O)c1ccc(C2Nc3c(C)cccc3-c3cc(C)nn32)cc1 (stereo not drawn)	none (no result: Lamin A splicing, KDM4E inh, ALDH1A1 inh, Sfp PPTase inh)
Cc1cccc(C)c1NC(=S)Nc1ccc(Cl)c(Cl)c1	ALDH1A1 inh 22.4µM
NS(=O)(=O)c1ccc(N=Nc2c(O)c(C(=O)O)cc3ccccc23)cc1	Sfp PPTase inh inconclusive (no result: Lamin A splicing)
Fc1ccc(NC(=S)Nc2cccnc2)cc1	G9a inh inconclusive, KDM4E inh inconclusive, Sfp PPTase inh inconclusive (no result: Lamin A splicing)
CCCCN1CC(=O)N2[C@H](c3ccc(Cl)cc3)[C@@H]3C(=O)N(CC)C(=O)[C@@H]3[C@]2(Cc2ccccc2)C1=O	none (no result: Lamin A splicing, KDM4E inh, ALDH1A1 inh)
Cc1ccc(CNC(=O)C2CCCN(S(=O)(=O)c3ccc4c(c3)oc(=O)n4C)C2)cc1 (stereo not drawn)	none (no result: Lamin A splicing, KDM4E inh, ALDH1A1 inh, Sfp PPTase inh)
CCOCC(=O)Nc1nc2ccc(OC)cc2s1	ALDH1A1 inh 17.8µM
COc1ccc(CNC(=O)c2ccc3c(c2)CCN3S(=O)(=O)c2ccccc2)cc1	none (no result: Lamin A splicing, KDM4E inh, ALDH1A1 inh, Sfp PPTase inh)
COc1cccc(CNS(=O)(=O)c2cc3[nH]c(=O)c(=O)[nH]c3cc2C)c1	none (no result: KDM4E inh, ALDH1A1 inh, Sfp PPTase inh)
O=C(c1cc2cc(Br)ccc2o1)N1CCCCC1	Lamin A splicing inconclusive, G9a inh inconclusive, ALDH1A1 inh 22.4µM, Sfp PPTase inh inconclusive
Cc1cc(C)c2sc(N(Cc3cccnc3)C(=O)CCOc3ccccc3)nc2c1	Lamin A splicing inconclusive (no result: KDM4E inh, ALDH1A1 inh, Sfp PPTase inh)
COc1ccc(/C=C2\Oc3cc(OCC(=O)N4CCC[C@H]4CO)ccc3C2=O)c(OC)c1	none (no result: Lamin A splicing, KDM4E inh, ALDH1A1 inh)
CCOC(=O)c1sc(NC(=O)c2cc(-c3ccccc3)nc3ccccc23)c(C#N)c1C	ALDH1A1 inh 3.16µM, Sfp PPTase inh 39.8µM
CCOCCCNC(=O)c1cc2c(=O)n(C)c3ccccc3c2n1C	G9a inh 10µM (no result: Lamin A splicing, KDM4E inh, ALDH1A1 inh, Sfp PPTase inh)
O=C(CCS(=O)(=O)c1ccccc1)Nc1ccc(Cl)cn1	G9a inh 44.7µM (no result: Lamin A splicing, KDM4E inh, ALDH1A1 inh)
CN1C(=S)N(c2cccnc2)C(=O)/C1=C\c1ccc(N(C)C)cc1	Lamin A splicing inconclusive, G9a inh inconclusive, ALDH1A1 inh 13µM, Sfp PPTase inh inconclusive
N#Cc1c(-c2ccccc2)cc(-c2ccc3c(c2)OCO3)[nH]c1=O	none (no result: Lamin A splicing, KDM4E inh, ALDH1A1 inh, Sfp PPTase inh, miR-21 act)
Cc1sc2nc(COC(=O)c3ccc(N4CCCC4)c([N+](=O)[O-])c3)[nH]c(=O)c2c1C	G9a inh inconclusive, ALDH1A1 inh 17.8µM
C=CCC(C)(O)c1ccc(OC)cc1 (stereo not drawn)	none (no result: Lamin A splicing, G9a inh, miR-21 act)
